# Compound activity (PubChem BioAssay)
# AHR activator: activates the human aryl hydrocarbon receptor | activation, % at 5 µM | AHR-responsive luciferase reporter cells, luminescence | AID 2796 | P35869 | actives 2.5% (n = 320,000); in the data active = activation above about 47%;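 also: 0% = vehicle wells and 100% = reference agonist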
# H9c2 protect: modulators protecting cardiomyocytes from myocardial damage | H9c2 cardiomyocytes, H2O2 injury protection, ATPLite, 2 h | protection from H2O2 cell death, % at 20 µM | actives 0.63% (n = 360,000) | AID 588492;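 active = compounds giving at least 50% protection of heart cells from peroxide-induced death in the single-dose screen, raw or plate-pattern-corrected value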;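 also: 0% = DMSO wells with peroxide and 100% = DMSO wells without peroxide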
# GRIN3A LBD mod: modulates the human NR3A ligand-binding domain. NR3A LBD differential scanning fluorimetry, Tm shift; 0% = protein alone, 100% = glycine-bound protein. Tm shift relative to glycine control, % at 25 µM. actives 2.5% (n = 340,000). AID 1259313;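 active = melting temperature shift of at least 10% of the positive control shift, at one fixed dose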
# NTR1 ag: agonists of human neurotensin receptor NTR1. NTR1-U2OS beta-arrestin-GFP spot imaging, agonist mode. activation, % at 20 µM. actives 0.17% (n = 330,000);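 active = activation at or above 40% of the spot to cytoplasm intensity ratio, with at least 20 cells analyzed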;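 also: 0% = DMSO without peptide and 100% = 100 nM NTR1 peptide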
# Target sequence (P30989 whole entry, looked up): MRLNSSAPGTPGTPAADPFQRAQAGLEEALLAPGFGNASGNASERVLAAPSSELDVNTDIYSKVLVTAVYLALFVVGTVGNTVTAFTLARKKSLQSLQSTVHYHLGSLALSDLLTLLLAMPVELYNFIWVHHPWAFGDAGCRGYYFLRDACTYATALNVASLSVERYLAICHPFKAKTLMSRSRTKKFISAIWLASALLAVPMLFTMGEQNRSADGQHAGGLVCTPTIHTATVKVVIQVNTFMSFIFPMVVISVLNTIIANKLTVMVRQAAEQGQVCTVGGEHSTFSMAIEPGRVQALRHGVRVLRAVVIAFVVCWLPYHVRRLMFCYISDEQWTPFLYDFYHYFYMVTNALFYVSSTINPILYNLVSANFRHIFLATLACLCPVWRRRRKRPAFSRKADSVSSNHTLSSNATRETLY
# SUMO Mot1 rescue: inhibitors of SUMOylation pathway: yeast Mot1-301 growth rescue; S. cerevisiae Mot1-301 growth rescue, ATP luminescence, 38.5C; percent above DMSO median, 100 means doubled; growth rescue, % at 18.8 µM; actives 1% (n = 320,000); AID 2716;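 active = every valid replicate shows activation above 250% relative to neutral control wells; inactive = the rest, any valid replicate at or below 250%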;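 also: OY570 slx delta 5 strain wells were the positive control but not used for scaling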
# AI-2 QS modul: modulates the Vibrio harveyi AI-2 quorum sensing system. Vibrio harveyi JMH597 AI-2 luminescence/OD600 ratio, 9 h; active compounds read low; strain lacks LuxN and CqsS sensors; 0 = neutral-control median. activity change, % at 7.5 µM. AID 2094. actives 0.4% (n = 300,000); in the data active = activity change below about -75%, passing the limit was not always enough;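 also: luminescence divided by OD600 gain over 9 h not by final OD600 alone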
# Mot1 SUMO dose: yeast SUMO pathway inhibition in dose response. shares compounds with SUMO Mot1 rescue. S. cerevisiae Mot1-301 galactose growth, ATP luminescence, 24 h; -100 = growth of slx-deleted rescue strain. growth activity, percent, % at 42 µM. 2,300 tested, under 10 active;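 active = Signal drops as the depositor expects, and the fitted half-maximal dose is no more than ten times the top valid tested dose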;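 also: more negative values mean stronger growth rescue toward the control strain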
# Numbers without * were called inactive; i = inactive; ? = inconclusive; / = no result given; + = active, no number. Only some compounds are listed: those with a hit (about 6.2% of all), similar ones and a draw of the others.
SMILES,AHR activator,H9c2 protect,GRIN3A LBD mod,NTR1 ag,SUMO Mot1 rescue,AI-2 QS modul,Mot1 SUMO dose
CCOc1ccc(CCNC(=O)C2CCCN(c3nn4c(=O)cc(C)nc4s3)C2)cc1OCC (stereo not given),3,9,1,1,-2,31,/
O=C(OCc1nc2ccsc2c(=O)[nH]1)c1ccco1,6,7,0,0,651*,-2,0
CCCCc1nc(SCC(=O)N2CCCC2)c2c(=O)n(C)c(=O)n(C)c2n1,-1,16,-1,0,-2,3,/
CCOc1ccccc1C(=O)NCc1ccc2c(c1)OCO2,12,-2,0,-2,879*,17,-1
CC1=CC(=O)C(C(C)C)=C/C1=N/OS(=O)(=O)c1ccccc1,5,-19,5,26,390*,?,-4
Cc1cc(C(=O)Nc2nncs2)oc1C,3,-1,-1,2,i,0,/
O=C(CN1CCN(Cc2ccccc2)CC1)c1ccccc1,-1,7,-1,-2,-7,18,/
CCCN(CCC)C(=O)c1cc2c(=O)n3cccc(C)c3nc2s1,18,3,-2,3,-4,2,/
COc1ccc2nc(NC(=O)c3ccccc3C(=O)O)sc2c1,15,0,-1,-1,-2,6,/
Cc1ccc(-c2[nH]ncc2C(=O)c2ccccc2C)c(O)c1,6,-4,1,-2,-2,9,/
Cc1ccc(S(=O)(=O)NNC(=O)CCC(=O)Nc2ccccc2Cl)cc1,/,-7,-26,-1,8,13,/
COc1ccccc1C(=O)NCC(=O)N/N=C/c1ccc([N+](=O)[O-])cc1,-4,11,0,0,5,19,/
CC1(C)NC(=O)N(CCCOc2ccccc2Br)C1=O,2,0,-1,0,+,-6,0
CCCn1cnc2c(c1=O)c1nc3ccccc3nc1n2Cc1ccccc1OC,/,/,/,/,/,28,/
N#CC1=C(N)Nc2ncnn2C1c1ccc([N+](=O)[O-])cc1 (stereo not given),6,1,-3,0,599*,10,0
COc1ccc(-n2c(SCC(=O)NCC3CCCO3)nc3c(c2=O)SCC3)cc1OC (stereo not given),-2,4,2,1,672*,29,0
CCN(CC)CCNc1ncnc2c1[nH]c1ccc(OC)cc12,6,/,/,0,+,15,1
Cc1ccc(NC(=O)CCCCCN2C(=O)c3ccccc3C2=O)nc1,-1,-2,-2,2,/,17,/
CC1CCN(CCCCOc2ccc(Cl)cc2)CC1,0,4,-1,-2,427*,17,0
COc1cccc(OC)c1C1=CC(=O)C[C@H](c2ccc3c(c2)OCO3)C1,41,5,-3,0,8,/,/
CCCC(C(=O)Nc1cccc(S(=O)(=O)N2CCCC2)c1)c1ccccc1 (stereo not given),3,-1,-10,4,11,7,/
COc1ccc(OC)cc1,1,6,-3,0,/,/,/
COC(=O)c1cc(N=Nc2c(C)[nH]c3ccccc23)cc(C(=O)OC)c1,1,-2,-2,6,945*,24,0
COC(=O)c1c(-c2ccc(OC)cc2)sc2ccc(-c3ccc4c(c3)OCO4)cc12,6,-6,1,0,-6,/,/
Cc1cc2c3c(c1)C1(SCC(=O)N1c1ccc(F)cc1)C(=O)N3C(C)(C)CC2C (stereo not given),1,-6,-1,9,423*,14,-1
SMILES,AHR activator,H9c2 protect,GRIN3A LBD mod,NTR1 ag,SUMO Mot1 rescue,AI-2 QS modul,Mot1 SUMO dose
CN(C)c1ccnc2sc3c(NCC(O)CO)ncnc3c12 (stereo not given),3,-4,1,3,616*,13,0
COc1ccccc1NS(=O)(=O)c1cc(Cl)ccc1OC,13,-2,2,2,442*,-6,1
CCCN(C(=O)c1cnccn1)c1c(N)n(Cc2ccccc2)c(=O)[nH]c1=O,0,4,0,0,29,/,/
COc1cc2c(cc1NC(=O)COC(=O)CNS(=O)(=O)c1ccc(C)cc1)oc1ccccc12,41,-3,-2,0,-1,30,/
CCOc1cc(S(=O)(=O)NCc2ccc3c(c2)OCO3)c(C)cc1C,29,-2,-1,3,701*,2,0
CCc1ccc(C(=O)Nc2ccc(OC)c(S(=O)(=O)N3CCOCC3)c2)cc1,10,5,-2,1,-23,27,/
COc1ccc(N=C2SC(C(=O)O)CC(=O)N2Cc2ccc(OC)c(OC)c2)cc1 (stereo not given),-4,-1,0,-1,529*,14,1
CCN(CC)S(=O)(=O)c1ccc(S(=O)(=O)N2CCC(C(=O)NC3CCN(Cc4ccccc4)CC3)CC2)cc1,1,2,-2,-1,634*,15,0
CCCNC(=O)c1cn(CC)c2cc(N3CCN(C(=O)c4ccco4)CC3)c(F)cc2c1=O,-1,28,-2,3,2,5,/
O=C1OC(Cc2ccccn2)C(O)=C1C1=NCCCN1 (stereo not given),-6,7,-5,-3,375*,22,0
O=C1CN(C(=O)c2ccccc2F)C(c2ccccc2)c2cc(Cl)ccc2N1 (stereo not given),16,13,0,4,603*,13,0
COc1ccc(NC(=O)C2CCCN(C(=O)Nc3cccc(OC)c3)C2)cc1 (stereo not given),6,2,0,1,381*,35,0
Cc1cc(S(=O)(=O)Nc2ccc(C(=O)NCC(c3ccccc3)N(C)C)cc2)ccc1F (stereo not given),-6,0,1,0,-13,27,/
COC(=O)c1ccc(/C=N/NC(=O)C(=O)NCC2CCCO2)cc1 (stereo not given),-2,4,0,0,731*,11,1
COc1ccc(N2C(=O)CC(N(CCc3ccc(OC)c(OC)c3)C(=S)Nc3ccccc3)C2=O)cc1 (stereo not given),1,-2,9,24,-19,11,/
CC(C)NC(=O)c1cc(C2CCCCN2C(=O)c2ccc(C#N)cc2)on1 (stereo not given),/,-7,/,/,/,/,/
Cc1cc(C)cc(N2C(=O)CC(Sc3ncn[nH]3)C2=O)c1 (stereo not given),-3,12,1,0,452*,15,-2
O=C(CSc1ccc(Br)cc1)Nc1ccccc1N1CCOCC1,0,-6,4,5,722*,24,0
Cc1cc(-c2ccc(Cl)cc2Cl)c(C#N)c(=O)[nH]1,3,-9,1,2,418*,28,1
Cn1c(/C(C#N)=C(\O)c2ccc([N+](=O)[O-])s2)nc2ccccc21,12,-1,-1,-1,-6,18,/
COc1cccc(C(=O)NCc2ccc(-c3nc4ccccc4s3)cc2)c1,-3,-22,0,4,375*,10,0
